# An excerpt weighted towards active compounds, which were near 3.1% of everything screened.
# pS6 MEF inh: inhibitors of mTORC1 signaling in Tsc2-/- p53-/- MEF cells; Tsc2-/- p53-/- MEF, phospho-rpS6 immunofluorescence/PI, 24 h; Potency, µM (titrated, usually from 38.3 µM), actives largely listed as inhibitors; actives 0.78% (n = 44,000); note: nearly all actives have a fitted effect of over 50% in size
#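 Cell-based qHTS: Tsc2-/- p53-/- MEF, 24 h cpd, 37 °C; fix/perm, anti-phospho-S6 Alexa-488 + PI; Acumen 488 nm scan; pS6/PI ratio, % positive cells; rapamycin 7.5 nM = inhibition ref; PI count = viability.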
# S16 viability: S16 Schwann cell cytotoxicity | S16 Pmp22-F2sN Schwann cells viability, CellTiter-Glo, 24 h | Potency, µM (doses to about 57.5 µM), hits mostly cytotoxic | actives 0.48% (n = 43,000) | AID 1508642; note: nearly all actives have a fitted effect of over 65% in size
#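 S16 Schwann cells carrying the Pmp22-F2sN reporter, seeded in 1536-well format, were exposed to library compounds for 24 h at 37C. Viability was read as CellTiter-Glo luminescence after 15 min at room temperature.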
# p53null 39C kill: kills p53 null cells at the nonpermissive temperature; H1299 p53-null (neo) cells, 39C, ATPlite viability, 24 h; Potency, µM (titrated, usually from 46.1 µM), actives largely listed as cytotoxic; actives 0.97% (n = 55,000); AID 904; note: nearly all actives have a fitted effect of over 50% in size
#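 ATP-luminescence viability readout (ATPlite, 20 min RT) after 24 hr compound treatment at 39C of H1299-neo or H1299-p53A138V cells; titration up to 46 uM; normalized to DMSO and 100 uM tamoxifen; Hill-fit AC50.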
# p53null 32C kill: kills p53 null cells at the permissive temperature; H1299-neo p53 null cells, ATP luminescence, 24 h, 32C; Potency, µM (top dose mostly 46.1 µM), actives largely listed as cytotoxic; actives 0.62% (n = 55,000); AID 903; note: nearly all actives have a fitted effect of over 55% in size
#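 H1299-neo (p53 null) cells, 600/well, treated 24 h at 32C with compound up to 46 uM; ATPlite luminescence viability, normalized to DMSO and 100 uM tamoxifen; AC50 by Hill fit.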
# PMP22 txn prim: modulators of PMP22 gene transcription in S16 Schwann cells. S16 Pmp22-F2sN Schwann cells (luciferase reporters placed in the Pmp22 gene), FLuc/NLuc coincidence luminescence, 24 h. Potency, µM (series often up to 57.5 µM), hits mostly inhibitors. actives 2% (n = 43,000). AID 1508649; active = clear falling dose curves in both reporters; inconclusive = both reporters move, but less clearly or upward; inactive = either reporter flat; the % is the NLuc reporter signal
#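 Reporter cells (S16 Pmp22-F2sN, 500–1,000 per well) exposed to compounds for 24 h, 37C, 5% CO2; lysis with FLuc read after 10 min, then Stop&Glo and NLuc read after 10 min.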
# SKOV3 invasion: blocks SKOV3ip1 adhesion and invasion in omental model | Potency, µM (top dose mostly 45.8 µM), actives largely listed as inhibitors | AID 1963576 | actives 0.1% (n = 46,000) | SKOV3ip1-GFP adhesion/invasion on 3D omental model, fluorescence; note: nearly all actives have a fitted effect of over 65% in size
#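 A 3D layer of primary human omental fibroblasts, mesothelial cells, fibronectin and collagen I, grown 48 hr, received SKOV3ip1-GFP cells in serum-free medium plus compounds at 0.36-46 umol/L. After 2 hr RT and 16 hr 37 C, fixed adherent GFP cells were counted; normalized to DMSO and tomatine.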
# NLuc saturating: NanoLuc enzyme inhibition artifact for PMP22 screen | shares compounds with PMP22 txn prim | Secreted NLuc enzyme (filtered S16 cell medium), Nano-Glo luminescence | Potency, µM (titrated, usually from 57.5 µM), usual class: inhibitors | actives 4% (n = 690)
# NLuc Km ctr: inhibits NanoLuc under Km conditions, PMP22 counter-screen; Potency, µM (titrated, usually from 57.5 µM), hits mostly inhibitors; shares compounds with PMP22 txn prim; AID 1508639; actives 5% (n = 690); secreted NLuc enzyme, coelenterazine luminescence, Km conditions
# FLuc counter: inhibits firefly luciferase, PMP22 counter-screen; shares compounds with PMP22 txn prim; purified P. pyralis FLuc, luminescence, 10 min; Potency, µM (series often up to 57.5 µM), usual class: inhibitors; 690 tested, under 10 active
# Target sequence (P08659 whole entry, looked up): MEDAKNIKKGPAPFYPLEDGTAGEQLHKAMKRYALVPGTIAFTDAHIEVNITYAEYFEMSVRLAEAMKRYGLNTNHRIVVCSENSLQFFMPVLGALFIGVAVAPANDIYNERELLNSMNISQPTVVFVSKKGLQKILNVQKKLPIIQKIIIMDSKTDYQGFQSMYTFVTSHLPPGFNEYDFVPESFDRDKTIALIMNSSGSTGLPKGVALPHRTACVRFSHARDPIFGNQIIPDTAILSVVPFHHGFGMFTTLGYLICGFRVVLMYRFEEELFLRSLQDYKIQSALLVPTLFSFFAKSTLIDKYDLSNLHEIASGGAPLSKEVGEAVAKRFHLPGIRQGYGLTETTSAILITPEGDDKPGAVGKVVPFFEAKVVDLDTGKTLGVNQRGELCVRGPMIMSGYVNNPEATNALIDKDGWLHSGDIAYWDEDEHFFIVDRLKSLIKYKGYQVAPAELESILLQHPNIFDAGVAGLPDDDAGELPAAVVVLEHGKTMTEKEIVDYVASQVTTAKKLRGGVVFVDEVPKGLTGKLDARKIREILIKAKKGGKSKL
# S16 F2sN tox cnf: S16 Schwann cell cytotoxicity, confirmatory; shares compounds with PMP22 txn prim; S16 Schwann cells viability, CellTiter-Glo ATP luminescence, 24 h; actives 7% (n = 690); Potency, µM (titrated, usually from 57.5 µM), most hits filed as cytotoxic; AID 1508641
# PMP22 txn cnf: confirmation of modulators of PMP22 gene transcription in S16 cells. shares compounds with PMP22 txn prim. S16 Schwann cells Pmp22-F2sN, dual luciferase, 24 h. Potency, µM (series often up to 57.5 µM), usual class: inhibitors. actives 22% (n = 690). AID 1508646; active = clear falling dose curves in both reporters; inconclusive = both reporters move, but less clearly or upward; inactive = either reporter flat; the % is the FLuc reporter signal
# Numbers stand for hits; 0 = inactive; ? = inconclusive; - = not tested or not shown. Unless noted, calls come from the whole dose curve; as a rule, active = well fitted curve in the direction sought with a large enough effect; inconclusive = small, poorly fitted or top-dose-only effect, or another doubt; inactive = no such curve, though single readings can be large; an effect the other way counts as inactive or inconclusive.
SMILES,pS6 MEF inh,S16 viability,p53null 39C kill,p53null 32C kill,PMP22 txn prim,SKOV3 invasion,others
Cc1ccc2oc(-c3ccc(Cl)cc3)c(O)c(=O)c2c1,9.3µM,?,?,0,?,0,
Cc1ccc(C(=O)Nc2ccccc2)cc1S(=O)(=O)N1CCCC1,0,0,0,?,0,0,
CC(=O)c1cccc(NC(=O)c2cccn(Cc3cccc(C)c3)c2=O)c1,0,0,0,0,?,0,
O=C(NCC1CCOCC1)c1cnc(Nc2ccc(Cl)cc2Cl)nc1C(F)(F)F,-,-,-,-,-,0,
O=C(NCc1ccccc1)N1CCc2c(sc3c2CCCC3)C1c1ccccc1 (stereo not drawn),0,?,?,0,7.8µM,0,
CN1[C@H]2CC(O)C[C@H]1[C@H]1O[C@H]12 (stereo partly drawn),-,-,-,-,-,0,
COc1ccc2c(c1)CN(C)CC2c1ccc(Cl)c(Cl)c1 (stereo not drawn),-,-,-,-,-,0,
CC1(N2CCC(n3c([C@@H]4CCCNC4)nc4ccccc43)CC2)CCCCCCC1,-,-,-,-,-,0,
CCOc1ccc(NC(=O)c2cc3c(C)nn(-c4ccccc4)c3s2)cc1,18µM,0,?,?,?,0,
C[C@@]12OC(=O)[C@]1([C@@H](O)[C@@H]1C=CCCC1)NC(=O)[C@H]2CCCl,-,-,-,-,-,0,
COC(=O)[C@@H]1[C@@H](C(=O)OC)C2(c3ccccc3-c3ccccc32)N(c2ccc(Cl)cc2)N1C#N,-,-,?,22µM,-,-,
c1ccc2c(CN3CCNCC3)cccc2c1,-,-,-,-,-,0,
CCNC(=O)C[C@@H]1N=C(c2ccc(Cl)cc2)c2cc(OC)ccc2-n2c(C)nnc21,-,-,-,-,-,0,
COC(=O)C[C@]1(C(=O)OC)CN(C#N)N(c2ccc(Cl)cc2)C12c1ccccc1-c1ccccc12,-,-,0,?,-,-,
Cc1ccc(Cl)cc1Nc1nn2c(=O)c3ccc(C(=O)NCc4cccs4)cc3nc2s1,0,25µM,0,?,8.4µM,0,NLuc saturating=0;NLuc Km ctr=0;FLuc counter=0;S16 F2sN tox cnf=27µM;PMP22 txn cnf=?
CC(C)(C)c1ccc(C(=O)Nc2ccc3nc(SCC(=O)N4CCCC4)sc3c2)cc1,0,?,?,20µM,?,0,
O=C(Nc1ccncc1)C(=O)c1cn(Cc2ccc(Cl)cc2)c2ccccc12,-,-,-,-,-,0,
CCOc1ccc(S(=O)(=O)NCCc2sc3nc(-c4ccc(C)cc4)nn3c2C)cc1,0,20µM,0,0,?,0,
CCCOc1ccc(C2SCC(=O)Nc3c2c(C)nn3-c2cccc(C)c2)cc1OC (stereo not drawn),0,0,25µM,0,?,0,
CC(=O)c1cccc(NC(=O)c2cc3c(s2)-c2c(C)cccc2OC3)c1,0,?,?,10µM,?,0,
COc1ccc(-c2cc(=O)c3cc(OCC(=O)OC(C)C)ccc3o2)cc1,0,0,5µM,3.2µM,0,0,
Cc1c(CCNS(=O)(=O)c2ccccc2)sc2nc(-c3ccc(Cl)cc3)nn12,0,?,?,0,?,?,

# High-throughput results from PubChem BioAssay.
